Experimental data from PubChem BioAssay AID488890 (Southern Research Specialized Biocontainment Screening …, 2010).
The campaign covered roughly 320,000 compounds. About 1,300 (0.41%) were called active. Roughly 3% stayed inconclusive and do not appear here. The rule behind the calls is not given here. Only a sample is shown. Results with a measured potency or affinity are listed apart.

Assay: growth inhibition of non-replicating M. tuberculosis (AID 488890);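 note: plate controls were DMSO cells for no effect and high antibiotic wells for full effect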
Conditions: Mycobacterium tuberculosis non-replicating, at 25 µM, stronger effect = higher value

| SMILES | inhibition [%] |
| --- | --- |
| COc1ccc(-c2sccc2C(C)C(=O)O)cc1 (stereo unspecified) | 1.98 |
| CCOc1ccc(S(=O)(=O)NCCC(=O)N2CCN(c3ccccc3O)CC2)cc1 | 0.02 |
| Cc1cc(C)nc(NS(=O)(=O)c2ccc(NC(=O)c3ccc(S(=O)(=O)N4CCOCC4)cc3)cc2)n1 | 14.6 |
| CCOCC(=O)Nc1nnc(COC)s1 | 9.42 |
| CC(=O)c1ccc(N2CCN(S(=O)(=O)c3cc4[nH]c(=O)c(=O)[nH]c4cc3C)CC2)cc1 | -6.88 |
| COc1ccc(/C=N/Nc2nnc(C)n2N)cc1OC | -3.85 |
| NC(=S)N/N=C/c1ccc(-c2ccc([N+](=O)[O-])cc2)o1 | 63.3 |
| Cc1nnc(N/N=C/c2c(Cl)cccc2Cl)n1N | 18.3 |
| NC(=O)N/N=C/c1ccc(-c2ccc([N+](=O)[O-])cc2)o1 | 45.3 |
| CC(C)(C)c1nnc(N/N=C/c2ccc(Br)cc2)n(N)c1=O | 12 |
| Cc1nnc(N/N=C/c2cc([N+](=O)[O-])c(N3CCC(C)CC3)cc2N2CCC(C)CC2)n1N | 37.3 |
| CC1CCN(c2ccc(/C=N/n3nnnc3N)cc2[N+](=O)[O-])CC1 | 6.33 |
| CCOc1cc(/C=N/Nc2nnc(C)n2N)ccc1O | 2.89 |
| COc1ccc(N(CC(=O)NCCc2ccccc2)C(=O)CCC(=O)Nc2ccccn2)cc1 | -3.83 |
| CC(C)N(CCNC(=O)c1ccc(CS(=O)(=O)c2c(Cl)cccc2Cl)o1)Cc1ccccc1 | 15.8 |
| Cc1ccc(S(=O)(=O)N2CCOCC2)cc1C(=O)OCC(=O)N(Cc1ccccc1)C(C)C | 0.48 |
| O=C(CNC(=O)c1cccs1)NCC(=O)OCc1ccc(Cl)cc1 | 15.7 |
| CCN(CC)S(=O)(=O)c1ccc(N2CCOCC2)c(NS(=O)(=O)c2ccc(OC)cc2)c1 | -8.38 |
| CCc1nc(NC(C)C)c2oc3ccccc3c2n1 | 8.44 |

| SMILES | inhibition [%] |
| --- | --- |
| Cc1nnc(N/N=C\c2ccc(-c3ccccc3[N+](=O)[O-])o2)n1N | 63.6 |
| Cc1nnc(N/N=C\c2ccc(-c3cccc(C(=O)O)c3)o2)n1N | 12.4 |
| CCOc1cc2c(cc1OCC)C(c1ccc(F)cc1)NCC2 (stereo unspecified) | 19.2 |
| CC(CNC(=O)c1ccc(OC2CCN(Cc3ccccn3)CC2)cc1)Oc1cccnc1 (stereo unspecified) | 0.447 |
| COc1ccc(CNC(=O)CCCc2ccccc2)cc1 | 1.45 |
| COc1ccc(CCNC(=O)CCCc2ccccc2)cc1OC | 26.3 |
| CN(CC(=O)Nc1ccc(F)c(F)c1)S(=O)(=O)c1cccc2cccnc12 | 0.37 |
| O=C(COC(=O)c1ccccn1)Nc1c(Cl)cccc1Cl | 8.09 |
| COC(=O)c1ccc(OC(=O)c2ccccn2)cc1 | 42 |
| O=C(OCc1ccc(Cl)c(Cl)c1)c1cnccn1 | 4.21 |
| O=C(COC(=O)c1ccccn1)Nc1ccccc1Cl | 3.22 |
| O=C(OCc1c(Cl)cccc1Cl)c1cccnc1Cl | 33.3 |
| COC(=O)c1ccc(COC(=O)c2cnccn2)cc1 | 55.1 |
| N#Cc1ccc(COC(=O)c2ccccn2)cc1 | 55.2 |
| O=C(OCc1c(Cl)cccc1Cl)c1cnccn1 | 17.6 |
| O=C(c1cccs1)N1CCN(C2CCCCC2)CC1 | 14.6 |
| O=C(CSc1nnc(CNC(=O)c2ccccc2F)o1)NCC1CCCO1 (stereo unspecified) | 4.55 |
| Cc1cc(C)c(C)c(C(=O)COC(=O)CNC(=O)CNC(=O)c2ccco2)c1C | 6.12 |
| CN(C)/C=N/c1cc(=O)[nH]c(=O)n1CC1CC1 | -0.07 |

| SMILES | inhibition [%] |
| --- | --- |
| O=C(COc1ccc2ccccc2c1Br)N1CCCCC1 | 76.2 |
| O=C(Oc1c(Cl)cc(Cl)c2cccnc12)N1CCCCC1 | 22.4 |
| CN1CCN(C(=O)COc2ccc3ccccc3c2Br)CC1 | 37.4 |
| O=C(Oc1c(Br)cc(Br)c2cccnc12)N1CCCCC1 | 43.3 |
| O=C(COc1ccccc1F)Nc1c2c(nn1-c1ccccc1)CS(=O)(=O)C2 | 16.8 |
| Cc1ccc(OCC(O)Cn2c(N3CCOCC3)nc3c2c(=O)[nH]c(=O)n3C)cc1 (stereo unspecified) | 14.4 |
| COc1cccc(/C=N/N2CCN(c3ccccc3OC)CC2)c1 | 2.17 |
| CCCCC[C@@H]1C=C(C(=O)O)[C@H](c2ccc3c(c2)OCO3)N1S(=O)(=O)c1ccc(C)cc1 | 27.2 |
| COC(=O)C1ON2OC(C(=O)OC)C(C(=O)OC)C2C1CC(C)=O (stereo unspecified) | -1.62 |
| Cc1ccc(-c2nnc(C)c(N3CCOCC3)n2)cc1 | 7.79 |
| Cc1ccc(-c2nnc(C)c(N3CC(C)OC(C)C3)n2)cc1 (stereo unspecified) | 2.5 |
| CCOC(=O)C1=C(N)OC2=C(C(=O)CC(C)(C)C2)C1c1ccc(C)s1 (stereo unspecified) | 64.3 |
| O=C(COC(=O)c1cccnc1Cl)NCCCc1ccccc1 | 27.7 |
| COc1ncccc1-c1nnn(-c2ccccc2Br)n1 | 3.8 |
| C#CCOc1ccc2c(c1)c(C(C)=O)c(C)n2Cc1ccccc1 | -5.53 |
| CCOC(=O)COc1ccc2c(c1)c(C(C)=O)c(C)n2-c1ccccc1 | 19.1 |
| O=C(COc1ccc(F)cc1Br)NCc1ccccn1 | 28.1 |
| COc1ccc(S(=O)(=O)NCc2ccncc2)cc1NC(=O)c1ccc(Cl)cc1 | 5.22 |
